Source: PubChem BioAssay
Values joined by “and” are separate entries in the source; they are usually repeats but may differ in a detail not shown here. Equal values may be shown once. Active and inactive are the calls of the source. Unless noted, the rule behind the calls is not given here.

Key:
[1] = circadian clock period modulators, cell-based, LOPAC library, luminescence reporter (AID 2774); details: circadian reporter cells, at 7 µM, actives lie on both sides;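 note: values are relative to mean of DMSO wells on each plate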
[2] = hESC survival regulators, cell-based (AID 493140); details: human embryonic stem cell survival screen; stronger effect = higher value;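 note: cells exposed to compounds for four days before counting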
[3] = liver-stage malaria parasite growth inhibition, primary screen, cell-based, HepG2, luciferase luminescence, HepG2 viability (AID 624349; in the data active = parasite load remaining mostly below about 12%, no sharp cut-off; inactive = mostly above about 10%;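 note: 100% = mean of DMSO negative control wells on the same plate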); details: P. berghei liver stage in HepG2, luciferase luminescence, concentration not given here; parasite load remaining: stronger effect = lower value; viability: measured here: HepG2 viability without parasites
[4] = tested on: Hepatitis C virus NS3 helicase; test: HCV NS3 helicase inhibitors, primary screen, biochemical, fluorescence polarization, LOPAC1280 library (AID 687035; in the data active = inhibition above about 37%); details: Purified HCV NS3 helicase, Cy5-dT15 ssDNA binding fluorescence polarization; stronger effect = higher value; concentration not given here
[5] = Cy5 fluorescence quenching or enhancement artefacts, artefact control for HCV NS3 helicase inhibitor project, biochemical, LOPAC1280 (AID 687037); details: Cy5-DNA-NS3h complex fluorescence interference counterscreen
[6] = sensitizers of A549 cells to miR-34 induction, primary screen, imaging, A549 dox-inducible miR-34, nuclei and caspase counts (AID 1347080;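 active = compounds whose cell count with miR-34 switched on is under 0.7 times the count with it off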); details: A549 miR-34 inducible, Hoechst nuclei count, 48 h
[7] = phospholipid biosynthesis inhibitors in animal cells, primary screen, cell-based, LOPAC library, screen 4 (AID 1347384); details: phospholipid biosynthesis inhibition screen, at 10 µM
[8] = survival rescue of mitochondrial mutant cells in low glucose, primary screen, MELAS cybrids, Rieske KO mouse fibroblasts, CellTiter-Glo (AID 1508586;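 active = mean z-score across replicates of 1.96 or higher in either the MELAS or the Rieske mutant cell line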;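 note: z relative to plate mean and SD of compound and empty wells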)
[9] = viability rescue of complex I mutant cybrids, primary screen, cell-based, galactose medium, ATP luminescence (AID 1645843;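 active = z-score of at least 1.8 in each of two replicates, scored against plate mean and spread of sample wells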;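 note: positive z means more ATP and so rescue of galactose-driven cybrid death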); details: complex I mutant cybrid cells, 72 h, stronger effect = higher value
[10] = inhibitors of Cryptococcus chitosan production, flow cytometry, Cibacron Brilliant Red staining (AID 1347148); details: Cryptococcus neoformans chitosan, stronger effect = lower value; at 10 µM unless noted;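 note: compound exposure lasted three days at 37 degrees C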
[11] = stronger effect = lower value, cell number ratio, induced over uninduced
[12] = measured here: relative caspase fold change +Dox/-Dox
[13] = measured here: total cells with miR-34 induction, stronger effect = lower value
[14] = measured here: total cells without miR-34 induction
[15] = MELAS cybrid survival, CellTiter-Glo 48 h, stronger effect = higher value
[16] = Rieske KO mouse fibroblast survival, CellTiter-Glo 72 h

Structure (SMILES) | period change [1] | survival [2] | parasite load remaining [3] | viability [3] | inhibition [4] | fluorescence ratio (interference) [5] | fold change [6, 11] | fold change [6, 12] | cell count [6, 13] | cell count [6, 14] | outcome [7] | z-score [8, 15] | z-score [8, 16] | z-score [9] | fold fluorescence [10]
NC(N)=NCc1cccc(I)c1 | 0.01 h (inactive) | 4 (inactive) | 28.4% (inactive) and 43.8% (inactive) | 121% and 78.9% | -5% (inactive) | 0.9 (inactive) | 1.1 (inactive) and 0.739 (inactive) | 0.666 and 1.95 | 8720 and 5880 | 7960 | inactive | -0.124 (inactive) | -0.101 | -0.305 (inactive) | 
CCCCCC#CCC#CCC#CCC#CCCCC(=O)O |  | 87.3 (inactive) |  |  |  |  | 0.956 (inactive) and 0.974 (inactive) | 1.11 and 0.98 | 5420 and 5670 | 5670 and 5820 |  |  |  |  | 5.73 (inactive)
CC/C=C\C/C=C\C/C=C\CCCCCCCC(=O)O |  | 92.8 (inactive) |  |  |  |  | 0.97 (inactive) and 0.988 (inactive) | 1.3 and 0.691 | 6070 and 5710 | 6250 and 5780 |  |  |  |  | 4.4 (inactive)
CC/C=C\C/C=C\C/C=C\C/C=C\C/C=C\CCCCCC(=O)O |  | 78 (inactive) |  |  |  |  | 0.983 (inactive) and 0.953 (inactive) | 0.972 and 0.777 | 5080 and 5820 | 5170 and 6110 |  |  |  |  | 5.56 (inactive)
O=C(O)CNC(=O)C(CS)Cc1ccccc1 (stereo unspecified) | -0.18 h (inactive) | 4.92 (inactive) | 144% (inactive) and 78.5% (inactive) | 103% and 75.5% | 0% (inactive) | 1 (inactive) | 0.968 (inactive) and 0.835 (inactive) and 1 (inactive) | 1.08 and 1.52 and 1.29 | 9910 and 8670 and 5950 | 10200 and 10400 and 5920 | inactive | -0.922 (inactive) | 0.154 | 0.48 (inactive) | 
CCCCCCCCCCCCC/C=C/[C@@H](O)[C@H](CO)NC(=O)CCCCCCC |  | 77.3 (inactive) |  |  |  |  | 0.885 (inactive) and 1 (inactive) | 2.05 and 0.909 | 5260 and 5480 | 5940 and 5480 |  |  |  |  | 4.66 (inactive)
CC/C=C\C/C=C\C/C=C\C/C=C\C/C=C\C/C=C\CCC(=O)O |  | 81.3 (inactive) |  |  |  |  | 0.965 (inactive) and 0.982 (inactive) | 0.949 and 0.678 | 5660 and 5960 | 5860 and 6070 |  |  |  |  | 4.24 (inactive)
CCCCC/C=C\C/C=C\C/C=C\CCCCCCC(=O)O |  | 92.4 (inactive) |  |  |  |  | 1.02 (inactive) and 1.05 (inactive) | 1.28 and 1.4 | 5830 and 6270 | 5710 and 6000 |  |  |  |  | 4.94 (inactive)
CCCCC/C=C/C=C1/C(=O)C=C[C@@H]1C/C=C\CCCC(=O)O |  | 82.2 (inactive) |  |  |  |  | 1.04 (inactive) and 0.838 (inactive) and 1.58 (inactive) | 1.45 and 1.36 and 1.03 | 5600 and 6330 and 6250 | 5380 and 7550 and 3960 |  |  |  |  | 6.54 (inactive)
CC(N)C1CCC(C(=O)Nc2ccncc2)CC1 (stereo unspecified) | 0 h (inactive) |  |  |  | -1% (inactive) | 1 (inactive) | 0.953 (inactive) and 0.841 (inactive) | 1.2 and 0.911 | 10100 and 7170 | 10600 and 8530 | inactive | -0.271 (inactive) | 0.184 | -0.475 (inactive) | 
CCCCC[C@H](O)/C=C/[C@H]1C=CC(=O)[C@@H]1C/C=C\CCCC(=O)O |  | 122 (inactive) |  |  |  |  | 0.976 (inactive) and 0.946 (inactive) | 1.27 and 1.82 | 5740 and 5500 | 5880 and 5820 |  |  |  |  | 4.51 (inactive)
CC(C)NC[C@H](O)c1ccc(O)c(O)c1 | 0.03 h (inactive) |  | 71.3% (inactive) | 68.4% | 3% (inactive) and -5% (inactive) | 1 (inactive) and 0.9 (inactive) | 1.16 (inactive) and 1.1 (inactive) and 0.953 (inactive) | 0.694 and 0.901 and 0.646 | 9390 and 11000 and 9560 | 8130 and 10100 and 10000 | inactive | -0.508 (inactive) | -0.956 | -1.02 (inactive) and -1.29 (inactive) | 
O=C(O)CCC/C=C\CC1C2CCC(O2)C1CNNC(=O)Nc1ccccc1 (stereo unspecified) |  | 88.6 (inactive) |  |  |  |  | 0.964 (inactive) and 0.895 (inactive) | 1.45 and 1.09 | 5700 and 5510 | 5910 and 6160 |  |  |  |  | 4.39 (inactive)
CC/C=C\C/C=C\C/C=C\C/C=C\C/C=C\CCCC(=O)O |  | 106 (inactive) |  |  |  |  | 0.976 (inactive) and 0.979 (inactive) | 0.982 and 0.878 | 5680 and 5960 | 5820 and 6080 |  |  |  |  | 4.6 (inactive)
CCCCCCCC/C=C\C/C=C\C/C=C\CCCC(=O)O |  | 69.8 (inactive) |  |  |  |  | 0.997 (inactive) and 0.986 (inactive) | 1.14 and 0.749 | 6200 and 5590 | 6220 and 5670 |  |  |  |  | 4.51 (inactive)
COc1ccccc1N1CCN(CCCCNC(=O)c2ccc3ccccc3c2)CC1 | 0.185 h (inactive) |  | 110% (inactive) and 55% (inactive) | 97.7% and 74.2% | -1% (inactive) | 1 (inactive) | 1.04 (inactive) and 0.819 (inactive) | 1.41 and 1.7 | 7170 and 7370 | 6900 and 9000 | inactive | -0.843 (inactive) | 0.134 | -0.51 (inactive) | 
